Assay results: the supplement of paper PMC11732987, “Enantioselective OTUD7B fragment discovery through chemoproteomics screening and high-throughput optimisation” (Communications Chemistry, 2025)

Columns and labels:
Test in all cases: log2 ratio of Biotin-Ahx-Ub-VS probe labelling (fragment/DMSO); higher = less target engagement (more negative = stronger competition), active = hit call of the paper (q ≤ 0.05, log2 ratio ≤ -1)
Settings in all cases: compound concentration: 200 uM; treatment time: 3 h
USP42 = biological target: T1, USP42 (UniProt Q9H9J4)
T1 sequence (whole entry): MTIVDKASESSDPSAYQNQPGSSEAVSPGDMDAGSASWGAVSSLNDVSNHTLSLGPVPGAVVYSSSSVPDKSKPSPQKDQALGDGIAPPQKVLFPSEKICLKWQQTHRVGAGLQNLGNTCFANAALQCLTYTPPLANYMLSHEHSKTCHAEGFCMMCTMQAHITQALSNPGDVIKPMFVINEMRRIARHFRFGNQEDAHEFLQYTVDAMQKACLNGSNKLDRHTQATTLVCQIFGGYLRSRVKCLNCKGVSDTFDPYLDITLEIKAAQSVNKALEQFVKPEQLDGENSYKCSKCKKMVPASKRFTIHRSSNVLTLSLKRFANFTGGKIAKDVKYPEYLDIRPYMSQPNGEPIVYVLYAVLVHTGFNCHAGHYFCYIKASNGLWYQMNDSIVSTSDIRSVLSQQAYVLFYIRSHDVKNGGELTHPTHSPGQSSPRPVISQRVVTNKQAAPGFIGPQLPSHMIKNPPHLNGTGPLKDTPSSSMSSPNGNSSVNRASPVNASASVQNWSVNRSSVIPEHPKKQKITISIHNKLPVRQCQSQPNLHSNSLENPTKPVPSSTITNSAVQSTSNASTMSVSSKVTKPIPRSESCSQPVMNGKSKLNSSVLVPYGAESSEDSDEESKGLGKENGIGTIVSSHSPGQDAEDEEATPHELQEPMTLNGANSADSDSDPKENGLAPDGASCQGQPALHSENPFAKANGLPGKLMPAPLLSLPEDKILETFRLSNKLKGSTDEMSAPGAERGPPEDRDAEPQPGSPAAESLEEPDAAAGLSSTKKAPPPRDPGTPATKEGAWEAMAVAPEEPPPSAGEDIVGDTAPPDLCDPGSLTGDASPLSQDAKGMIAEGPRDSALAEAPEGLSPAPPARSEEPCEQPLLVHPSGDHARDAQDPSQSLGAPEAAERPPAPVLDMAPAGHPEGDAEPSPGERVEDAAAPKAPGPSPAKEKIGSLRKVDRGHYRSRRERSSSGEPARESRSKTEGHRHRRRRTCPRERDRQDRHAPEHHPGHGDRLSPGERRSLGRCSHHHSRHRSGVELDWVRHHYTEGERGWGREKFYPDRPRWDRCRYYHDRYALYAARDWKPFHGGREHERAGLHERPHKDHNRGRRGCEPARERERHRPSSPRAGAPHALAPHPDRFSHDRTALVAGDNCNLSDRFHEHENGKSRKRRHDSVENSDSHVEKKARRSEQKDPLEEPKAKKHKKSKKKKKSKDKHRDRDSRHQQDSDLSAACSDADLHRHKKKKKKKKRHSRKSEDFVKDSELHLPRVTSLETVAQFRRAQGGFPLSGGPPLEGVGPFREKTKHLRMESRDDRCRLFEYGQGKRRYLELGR
Method in brief: (§1)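 Labelling with Biotin-Ahx-Ub-VS (0.5 µM final, 1 h) followed a 3 h triplicate treatment of HEK293T lysate (495 µg per sample, Tris/CHAPS/IGEPAL buffer with protease inhibitors) with fragment at 200 µM or vehicle. Labelled DUBs were NeutrAvidin-enriched, digested with LysC and trypsin, and run by diaPASEF LC-MS/MS. The values, average log2 fragment/vehicle ratios by unpaired t-test, come from global-median-normalised Spectronaut label-free quantities. Proteins with ≥2 unique peptides were used.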

USP46 = USP46 (UniProt P62068)
Chain of USP46 (P62068 whole entry): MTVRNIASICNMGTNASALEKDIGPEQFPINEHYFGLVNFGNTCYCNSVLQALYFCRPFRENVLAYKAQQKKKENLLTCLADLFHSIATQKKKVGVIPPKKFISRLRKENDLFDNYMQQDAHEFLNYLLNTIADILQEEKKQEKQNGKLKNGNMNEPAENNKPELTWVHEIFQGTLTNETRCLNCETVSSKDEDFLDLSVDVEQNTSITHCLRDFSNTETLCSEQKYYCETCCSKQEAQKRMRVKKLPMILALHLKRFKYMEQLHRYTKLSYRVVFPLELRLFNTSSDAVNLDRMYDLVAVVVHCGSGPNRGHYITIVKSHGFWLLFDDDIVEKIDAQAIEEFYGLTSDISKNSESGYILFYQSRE
Method in brief: as §1

USP47 = biological target: T2, USP47 (UniProt Q96K76)
T2 sequence (whole entry): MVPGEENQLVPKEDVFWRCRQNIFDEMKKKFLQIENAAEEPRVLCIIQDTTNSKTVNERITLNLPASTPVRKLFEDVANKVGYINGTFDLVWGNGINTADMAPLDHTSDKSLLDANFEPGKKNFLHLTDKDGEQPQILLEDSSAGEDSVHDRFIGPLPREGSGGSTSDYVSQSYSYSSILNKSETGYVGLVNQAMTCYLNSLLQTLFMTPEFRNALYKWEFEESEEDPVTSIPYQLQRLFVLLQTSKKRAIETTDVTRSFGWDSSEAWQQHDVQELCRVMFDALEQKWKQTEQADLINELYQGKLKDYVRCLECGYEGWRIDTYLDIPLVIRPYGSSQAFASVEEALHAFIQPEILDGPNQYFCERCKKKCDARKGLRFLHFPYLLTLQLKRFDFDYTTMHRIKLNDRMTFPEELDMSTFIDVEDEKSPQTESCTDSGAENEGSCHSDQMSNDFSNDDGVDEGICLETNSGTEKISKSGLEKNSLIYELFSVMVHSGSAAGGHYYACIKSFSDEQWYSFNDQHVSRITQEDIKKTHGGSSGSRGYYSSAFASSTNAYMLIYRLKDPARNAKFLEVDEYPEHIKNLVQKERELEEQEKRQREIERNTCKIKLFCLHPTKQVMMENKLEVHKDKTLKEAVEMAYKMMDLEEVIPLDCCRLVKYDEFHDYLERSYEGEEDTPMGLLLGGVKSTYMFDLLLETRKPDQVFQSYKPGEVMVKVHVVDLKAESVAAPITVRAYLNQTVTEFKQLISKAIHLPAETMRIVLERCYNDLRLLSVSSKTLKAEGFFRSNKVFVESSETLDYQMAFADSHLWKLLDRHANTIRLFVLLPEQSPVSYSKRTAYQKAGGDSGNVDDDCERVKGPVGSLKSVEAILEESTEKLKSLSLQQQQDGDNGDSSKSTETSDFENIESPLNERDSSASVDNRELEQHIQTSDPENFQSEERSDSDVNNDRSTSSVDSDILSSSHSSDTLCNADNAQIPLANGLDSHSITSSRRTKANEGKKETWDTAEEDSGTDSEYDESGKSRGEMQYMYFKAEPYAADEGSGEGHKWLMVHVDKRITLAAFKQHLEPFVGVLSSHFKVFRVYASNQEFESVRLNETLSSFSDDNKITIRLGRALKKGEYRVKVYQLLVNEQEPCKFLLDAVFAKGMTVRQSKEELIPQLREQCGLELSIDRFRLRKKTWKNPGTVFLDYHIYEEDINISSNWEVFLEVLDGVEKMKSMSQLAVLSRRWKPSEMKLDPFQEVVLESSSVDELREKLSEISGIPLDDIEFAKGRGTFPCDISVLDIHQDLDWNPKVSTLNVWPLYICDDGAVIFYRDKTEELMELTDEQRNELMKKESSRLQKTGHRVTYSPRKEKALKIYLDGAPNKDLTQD
Method in brief: as §1

USP48 = biological target: T3, USP48 (UniProt Q86UV5)
T3 sequence (whole entry): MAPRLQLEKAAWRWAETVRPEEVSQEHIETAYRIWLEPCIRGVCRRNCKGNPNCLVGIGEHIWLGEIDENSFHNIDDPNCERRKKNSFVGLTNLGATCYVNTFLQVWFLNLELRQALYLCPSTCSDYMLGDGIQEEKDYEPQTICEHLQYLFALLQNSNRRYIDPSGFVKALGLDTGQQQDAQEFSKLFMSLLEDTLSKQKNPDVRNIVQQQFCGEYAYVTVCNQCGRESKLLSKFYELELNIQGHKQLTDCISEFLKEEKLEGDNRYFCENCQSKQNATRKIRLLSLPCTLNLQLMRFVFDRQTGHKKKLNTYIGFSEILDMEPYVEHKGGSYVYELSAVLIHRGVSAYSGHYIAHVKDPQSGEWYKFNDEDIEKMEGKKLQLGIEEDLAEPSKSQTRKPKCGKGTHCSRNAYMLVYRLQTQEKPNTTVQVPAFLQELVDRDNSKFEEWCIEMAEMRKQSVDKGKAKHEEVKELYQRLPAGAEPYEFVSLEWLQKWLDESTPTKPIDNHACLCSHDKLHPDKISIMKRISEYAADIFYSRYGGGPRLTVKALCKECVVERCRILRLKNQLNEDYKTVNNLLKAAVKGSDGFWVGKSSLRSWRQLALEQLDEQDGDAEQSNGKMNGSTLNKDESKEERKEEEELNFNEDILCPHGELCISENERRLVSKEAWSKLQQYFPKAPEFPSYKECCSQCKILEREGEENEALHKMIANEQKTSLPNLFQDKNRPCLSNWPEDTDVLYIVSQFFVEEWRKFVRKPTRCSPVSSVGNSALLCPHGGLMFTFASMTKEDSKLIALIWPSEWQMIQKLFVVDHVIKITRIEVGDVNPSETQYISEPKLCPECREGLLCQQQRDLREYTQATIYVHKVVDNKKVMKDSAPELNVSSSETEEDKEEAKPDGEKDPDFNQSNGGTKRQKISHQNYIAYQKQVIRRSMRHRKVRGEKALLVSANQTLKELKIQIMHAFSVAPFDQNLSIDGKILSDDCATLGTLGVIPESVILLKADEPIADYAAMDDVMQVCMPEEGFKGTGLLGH
Method in brief: as §1

USP5 = biological target: T4, USP5 (UniProt P45974)
T4 sequence (whole entry): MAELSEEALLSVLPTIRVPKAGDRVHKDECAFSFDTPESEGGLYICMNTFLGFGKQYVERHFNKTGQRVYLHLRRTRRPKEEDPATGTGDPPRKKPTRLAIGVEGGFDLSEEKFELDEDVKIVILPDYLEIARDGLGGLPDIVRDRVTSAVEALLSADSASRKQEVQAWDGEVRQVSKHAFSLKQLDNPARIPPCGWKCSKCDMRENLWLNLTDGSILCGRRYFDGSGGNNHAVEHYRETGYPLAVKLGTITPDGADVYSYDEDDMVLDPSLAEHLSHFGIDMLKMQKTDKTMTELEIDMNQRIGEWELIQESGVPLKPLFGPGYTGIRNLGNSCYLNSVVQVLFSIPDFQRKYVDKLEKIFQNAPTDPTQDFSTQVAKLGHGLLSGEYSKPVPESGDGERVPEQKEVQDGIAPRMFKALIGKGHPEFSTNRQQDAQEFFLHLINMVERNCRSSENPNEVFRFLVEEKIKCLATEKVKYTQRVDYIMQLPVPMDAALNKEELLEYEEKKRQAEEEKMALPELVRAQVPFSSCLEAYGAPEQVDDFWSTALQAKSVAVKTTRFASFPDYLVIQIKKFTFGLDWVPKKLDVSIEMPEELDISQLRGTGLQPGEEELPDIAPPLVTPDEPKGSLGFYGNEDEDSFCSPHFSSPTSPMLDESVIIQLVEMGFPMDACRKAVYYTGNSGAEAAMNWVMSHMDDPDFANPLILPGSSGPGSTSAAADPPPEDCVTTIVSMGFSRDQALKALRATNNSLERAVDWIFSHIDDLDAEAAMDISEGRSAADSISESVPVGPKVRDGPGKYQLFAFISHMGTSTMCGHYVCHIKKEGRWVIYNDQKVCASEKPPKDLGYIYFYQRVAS
Method in brief: as §1

USP54 = USP54 (UniProt Q70EL1)
Chain of USP54 (Q70EL1 whole entry): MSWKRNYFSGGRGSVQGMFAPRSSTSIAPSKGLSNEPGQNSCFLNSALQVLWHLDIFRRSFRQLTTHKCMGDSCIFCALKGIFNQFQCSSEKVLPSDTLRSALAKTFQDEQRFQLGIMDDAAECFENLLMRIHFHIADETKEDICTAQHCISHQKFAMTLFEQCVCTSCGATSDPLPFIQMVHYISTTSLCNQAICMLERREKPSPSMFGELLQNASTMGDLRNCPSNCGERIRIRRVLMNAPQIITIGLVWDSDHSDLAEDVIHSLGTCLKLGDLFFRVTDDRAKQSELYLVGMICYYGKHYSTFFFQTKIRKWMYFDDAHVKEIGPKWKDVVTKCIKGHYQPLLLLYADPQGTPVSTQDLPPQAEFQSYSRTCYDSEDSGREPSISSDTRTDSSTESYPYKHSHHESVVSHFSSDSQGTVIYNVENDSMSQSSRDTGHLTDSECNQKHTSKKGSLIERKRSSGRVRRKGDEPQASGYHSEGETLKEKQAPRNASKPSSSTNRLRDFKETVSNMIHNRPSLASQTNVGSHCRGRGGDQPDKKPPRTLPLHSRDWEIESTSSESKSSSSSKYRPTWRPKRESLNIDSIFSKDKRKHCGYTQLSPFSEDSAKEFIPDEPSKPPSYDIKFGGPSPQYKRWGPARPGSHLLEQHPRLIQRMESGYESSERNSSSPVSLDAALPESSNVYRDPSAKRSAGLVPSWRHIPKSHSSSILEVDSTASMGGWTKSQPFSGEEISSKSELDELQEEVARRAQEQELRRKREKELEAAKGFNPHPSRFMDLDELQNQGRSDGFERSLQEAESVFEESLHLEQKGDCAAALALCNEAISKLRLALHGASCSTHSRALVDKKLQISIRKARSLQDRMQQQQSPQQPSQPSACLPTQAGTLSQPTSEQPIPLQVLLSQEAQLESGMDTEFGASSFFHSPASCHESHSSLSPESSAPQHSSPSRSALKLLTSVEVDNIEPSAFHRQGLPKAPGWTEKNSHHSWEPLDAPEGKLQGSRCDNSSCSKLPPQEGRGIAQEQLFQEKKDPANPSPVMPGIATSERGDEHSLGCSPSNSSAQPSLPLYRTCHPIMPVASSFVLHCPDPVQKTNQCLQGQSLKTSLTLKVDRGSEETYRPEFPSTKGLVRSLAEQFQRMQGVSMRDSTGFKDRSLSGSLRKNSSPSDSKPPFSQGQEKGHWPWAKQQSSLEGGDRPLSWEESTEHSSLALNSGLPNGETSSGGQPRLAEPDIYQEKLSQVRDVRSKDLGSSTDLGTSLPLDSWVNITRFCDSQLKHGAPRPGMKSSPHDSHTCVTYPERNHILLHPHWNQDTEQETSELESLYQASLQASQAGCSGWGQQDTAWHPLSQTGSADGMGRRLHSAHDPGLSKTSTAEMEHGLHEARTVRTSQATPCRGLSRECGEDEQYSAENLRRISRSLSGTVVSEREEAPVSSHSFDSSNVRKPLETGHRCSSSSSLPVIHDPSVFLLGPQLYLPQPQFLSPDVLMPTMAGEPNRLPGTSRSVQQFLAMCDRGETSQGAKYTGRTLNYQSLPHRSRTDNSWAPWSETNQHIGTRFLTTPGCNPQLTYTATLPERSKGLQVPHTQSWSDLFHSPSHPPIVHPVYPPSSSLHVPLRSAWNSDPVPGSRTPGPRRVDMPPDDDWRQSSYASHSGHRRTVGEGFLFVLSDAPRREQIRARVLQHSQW
Method in brief: as §1

USP7 = USP7 (UniProt Q93009)
Chain of USP7 (Q93009 whole entry, looked up): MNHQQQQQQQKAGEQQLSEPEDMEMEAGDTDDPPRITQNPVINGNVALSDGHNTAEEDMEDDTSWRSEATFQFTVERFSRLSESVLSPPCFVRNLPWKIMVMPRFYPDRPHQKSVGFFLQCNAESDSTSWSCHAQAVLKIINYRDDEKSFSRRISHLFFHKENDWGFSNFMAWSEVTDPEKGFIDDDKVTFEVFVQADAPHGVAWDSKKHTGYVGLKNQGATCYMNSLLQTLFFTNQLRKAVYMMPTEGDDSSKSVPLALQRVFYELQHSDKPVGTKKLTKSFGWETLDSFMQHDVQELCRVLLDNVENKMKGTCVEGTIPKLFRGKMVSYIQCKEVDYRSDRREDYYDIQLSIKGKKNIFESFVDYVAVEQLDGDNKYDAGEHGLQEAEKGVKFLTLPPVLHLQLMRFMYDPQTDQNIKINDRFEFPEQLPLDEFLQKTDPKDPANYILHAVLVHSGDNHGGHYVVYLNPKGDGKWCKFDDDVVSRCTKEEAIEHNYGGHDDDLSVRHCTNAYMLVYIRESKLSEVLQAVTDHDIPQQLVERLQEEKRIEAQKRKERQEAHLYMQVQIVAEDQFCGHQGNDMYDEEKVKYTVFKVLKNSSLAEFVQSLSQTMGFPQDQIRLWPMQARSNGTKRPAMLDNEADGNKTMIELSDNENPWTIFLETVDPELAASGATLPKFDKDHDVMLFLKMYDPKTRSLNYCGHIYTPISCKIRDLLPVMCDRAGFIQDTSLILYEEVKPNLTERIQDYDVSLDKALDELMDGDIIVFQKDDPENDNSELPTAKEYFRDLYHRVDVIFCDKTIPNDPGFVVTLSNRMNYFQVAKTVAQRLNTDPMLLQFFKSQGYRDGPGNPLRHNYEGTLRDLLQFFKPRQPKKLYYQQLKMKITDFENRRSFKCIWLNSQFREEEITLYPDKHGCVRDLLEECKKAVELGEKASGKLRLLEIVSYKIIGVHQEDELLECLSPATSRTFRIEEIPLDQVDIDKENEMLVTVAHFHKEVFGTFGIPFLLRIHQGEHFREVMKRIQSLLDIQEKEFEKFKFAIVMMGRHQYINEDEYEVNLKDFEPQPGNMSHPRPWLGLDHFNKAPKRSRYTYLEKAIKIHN
Method in brief: as §1

USP8 = biological target: T5, USP8 (UniProt P40818)
T5 sequence (whole entry): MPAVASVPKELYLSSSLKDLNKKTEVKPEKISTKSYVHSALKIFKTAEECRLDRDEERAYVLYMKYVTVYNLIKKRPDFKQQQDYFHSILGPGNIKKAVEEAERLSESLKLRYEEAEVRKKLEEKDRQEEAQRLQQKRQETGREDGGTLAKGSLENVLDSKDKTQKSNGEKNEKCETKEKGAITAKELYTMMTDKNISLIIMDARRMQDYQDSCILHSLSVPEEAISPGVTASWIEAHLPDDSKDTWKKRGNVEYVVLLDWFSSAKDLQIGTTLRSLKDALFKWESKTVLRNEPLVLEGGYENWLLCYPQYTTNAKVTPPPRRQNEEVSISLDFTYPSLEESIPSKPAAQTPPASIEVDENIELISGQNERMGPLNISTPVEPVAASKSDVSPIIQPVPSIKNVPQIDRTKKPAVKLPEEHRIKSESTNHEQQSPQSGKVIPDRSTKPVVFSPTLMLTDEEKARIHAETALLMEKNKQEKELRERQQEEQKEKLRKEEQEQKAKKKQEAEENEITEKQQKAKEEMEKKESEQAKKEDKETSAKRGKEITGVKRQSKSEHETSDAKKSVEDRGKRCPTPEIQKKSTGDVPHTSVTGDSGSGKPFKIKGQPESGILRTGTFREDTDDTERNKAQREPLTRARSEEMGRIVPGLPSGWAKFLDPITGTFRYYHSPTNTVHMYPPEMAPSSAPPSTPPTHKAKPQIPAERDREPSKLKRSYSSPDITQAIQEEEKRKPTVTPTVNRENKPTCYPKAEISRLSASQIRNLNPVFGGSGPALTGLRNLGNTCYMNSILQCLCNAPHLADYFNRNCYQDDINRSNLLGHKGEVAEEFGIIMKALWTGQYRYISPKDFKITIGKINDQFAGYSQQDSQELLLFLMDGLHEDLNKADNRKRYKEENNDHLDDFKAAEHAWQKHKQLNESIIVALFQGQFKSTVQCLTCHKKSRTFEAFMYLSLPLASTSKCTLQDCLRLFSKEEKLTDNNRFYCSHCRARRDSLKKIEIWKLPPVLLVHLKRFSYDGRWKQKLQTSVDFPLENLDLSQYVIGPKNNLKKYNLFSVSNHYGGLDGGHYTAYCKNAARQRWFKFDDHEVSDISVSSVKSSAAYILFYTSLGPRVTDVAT
Method in brief: as §1

USP9X = USP9X (UniProt Q93008)
Method in brief: as §1

UniProt O00487 = biological target: UniProt O00487
Chain of UniProt O00487 (O00487 whole entry): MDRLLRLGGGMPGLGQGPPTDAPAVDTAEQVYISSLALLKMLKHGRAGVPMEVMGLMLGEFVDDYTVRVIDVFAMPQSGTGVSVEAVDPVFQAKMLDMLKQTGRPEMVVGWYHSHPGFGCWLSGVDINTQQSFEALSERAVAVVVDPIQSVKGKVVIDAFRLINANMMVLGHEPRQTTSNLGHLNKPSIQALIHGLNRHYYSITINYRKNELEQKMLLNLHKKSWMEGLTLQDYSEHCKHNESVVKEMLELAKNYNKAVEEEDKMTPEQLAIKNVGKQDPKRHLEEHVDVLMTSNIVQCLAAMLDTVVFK
Method in brief: as §1

Measured: log2 ratio of Biotin-Ahx-Ub-VS probe labelling

O=C(CCl)Nc1ccc(N2CCCC2=O)cc1
inactive: USP42 -0.131 | USP46 0.132 | USP47 0.214 | USP48 -0.192 | USP5 -0.0866 | USP54 0.313 | USP7 -0.0242 | USP8 0.198 | USP9X 0.00968 | UniProt O00487 -0.0936
